{"source": "paper PMC4242493", "about": "“Sequence specificity incompletely defines the genome-wide occupancy of Myc”"}
{"molecular_target": "Myc;MaxL (Homo sapiens;Homo sapiens, UniProt P01106-1;P61244 1-439;1-160, |)", "sequence (P01106 16-454, chain 1 of 2)": "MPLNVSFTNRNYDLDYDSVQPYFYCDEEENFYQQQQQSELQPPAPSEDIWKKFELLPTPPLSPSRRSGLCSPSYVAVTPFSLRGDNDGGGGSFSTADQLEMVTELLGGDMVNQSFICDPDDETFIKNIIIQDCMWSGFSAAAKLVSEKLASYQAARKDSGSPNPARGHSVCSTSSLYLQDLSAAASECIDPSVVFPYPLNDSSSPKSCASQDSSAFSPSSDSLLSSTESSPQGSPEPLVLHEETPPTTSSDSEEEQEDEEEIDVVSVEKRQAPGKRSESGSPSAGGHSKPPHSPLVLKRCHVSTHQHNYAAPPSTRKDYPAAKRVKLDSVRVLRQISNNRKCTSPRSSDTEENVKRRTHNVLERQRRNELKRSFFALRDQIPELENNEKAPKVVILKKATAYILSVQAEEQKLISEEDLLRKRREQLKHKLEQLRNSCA", "sequence (P61244 whole entry, chain 2 of 2)": "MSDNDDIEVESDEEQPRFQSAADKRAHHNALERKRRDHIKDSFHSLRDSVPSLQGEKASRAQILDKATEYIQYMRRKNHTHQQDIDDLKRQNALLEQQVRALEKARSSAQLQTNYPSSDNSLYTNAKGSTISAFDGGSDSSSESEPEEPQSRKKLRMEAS", "assay": "universal protein-binding microarray (PBM); PBS-based mixture, 10 nM His-tagged protein dimer, 2% milk, 200 ng/uL BSA, 50 ng/uL salmon testes DNA, 0.02% TX-100; detection with Alexa 488 anti-His antibody;; high values mean tight binding;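 further: fluorescence intensity normalized to that of the highest-ranked 8-mer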", "conditions": "protein: recombinant;recombinant; tags: C-terminal His-tag (pET21a);C-terminal His-tag (pET21a); copies: 1;1; dsDNA, one strand shown", "units": {"binding signal": "normalized occupancy"}}
{"sequence": "CACGTGGG", "binding signal": 0.757}
{"sequence": "CACGTGCC", "binding signal": 0.732}
{"sequence": "CACGTGGA", "binding signal": 0.81}
{"sequence": "CCACGTGG", "binding signal": 0.959}
{"sequence": "ACACGTGT", "binding signal": 0.833}
{"sequence": "CACGTGTC", "binding signal": 0.761}
{"sequence": "AACACGTG", "binding signal": 0.784}
{"sequence": "ACACGTGG", "binding signal": 0.895}
{"sequence": "CACGTGCG", "binding signal": 0.798}
{"sequence": "CACGTGGC", "binding signal": 0.927}
{"sequence": "ACCACGTG", "binding signal": 0.875}
{"sequence": "AGCACGTG", "binding signal": 0.947}
{"sequence": "CCACGTGC", "binding signal": 0.978}
{"sequence": "ACACGTGC", "binding signal": 0.766}
